Screening data deposited in PubChem by Broad Institute.
An excerpt weighted towards active compounds, which were near 2.5% of everything screened.
RAD52 anneal inh – inhibitors of human RAD52 DNA annealing; P43351; recombinant RAD52 DNA annealing, FRET fluorescence; inhibition, % at 18.7 µM; actives 0.46% (n = 360,000); AID 651710;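 active = every replicate showing at least 50% inhibition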
Casp6 inh – inhibitors of human caspase-6 | purified caspase-6, Z-VEID-R110 cleavage fluorescence | inhibition, % at 12.5 µM | actives 0.53% (n = 350,000) | AID 686996;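 active = mean inhibition across replicates at least about 35%, with every replicate also reaching that limit, limit read from the data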
Ecoli rRNA inh – inhibitors of bacterial rRNA selective over humanized ribosomes; E. coli WT GFP vs humanized-ribosome RFP mutants, fluorescence, 24 h; stronger effect = lower value; DMSO median 0, no signal -100; GFP signal change (wild-type ribosome), % (test concentration not listed); AID 720706; actives 1.6% (n = 350,000);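 active = significant combined selectivity score with lowered wild-type GFP, culture density cut under 30%, mutant RFP and density less affected; inactive = any of these conditions unmet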
MLL AF4-AF9 inh – blocks AF4 peptide binding to human AF9; inhibition, % at 10 µM; actives 0.47% (n = 350,000); P42568; AlphaScreen, biotin-AF4 peptide binding to FLAG-AF9;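 active = every replicate reaching a set inhibition limit, whatever the replicate mean, cut at about 25% in these data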
Target sequence (P42568 whole entry, looked up): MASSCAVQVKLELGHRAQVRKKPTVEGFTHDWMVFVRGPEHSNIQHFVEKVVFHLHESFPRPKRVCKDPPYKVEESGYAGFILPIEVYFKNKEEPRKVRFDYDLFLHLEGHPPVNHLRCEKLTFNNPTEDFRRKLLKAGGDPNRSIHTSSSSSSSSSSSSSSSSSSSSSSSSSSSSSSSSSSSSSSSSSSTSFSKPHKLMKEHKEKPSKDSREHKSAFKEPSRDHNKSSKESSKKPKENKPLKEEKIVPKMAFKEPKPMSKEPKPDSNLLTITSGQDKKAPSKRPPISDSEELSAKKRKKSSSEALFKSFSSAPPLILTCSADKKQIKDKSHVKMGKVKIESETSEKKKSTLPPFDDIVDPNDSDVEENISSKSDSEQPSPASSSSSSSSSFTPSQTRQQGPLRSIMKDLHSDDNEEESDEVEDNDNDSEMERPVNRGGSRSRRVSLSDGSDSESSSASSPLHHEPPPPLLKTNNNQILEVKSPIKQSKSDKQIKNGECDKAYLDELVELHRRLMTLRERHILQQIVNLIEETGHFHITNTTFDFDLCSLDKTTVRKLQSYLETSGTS
NSD2 inh – blocks human histone methyltransferase NSD2 | O96028 | NSD2 peptide methylation, AlphaScreen, 120 min | inhibition, % at 12.5 µM | actives 0.54% (n = 310,000) | AID 743445; in the data active = inhibition above about 50%
Hits are given with their value; 0 = inactive; ? = inconclusive; - = no result shown.

SMILES	RAD52 anneal inh	Casp6 inh	Ecoli rRNA inh	MLL AF4-AF9 inh	NSD2 inh
CCCN(C)C[C@@H]1Oc2ncc(-c3cccc(C#N)c3)cc2C(=O)N([C@H](C)CO)C[C@H]1C	0	0	0	0	-
COc1ccc2c(-c3ccccc3)cc(SCC(=O)N(C)C)nc2c1	0	0	-48.8	0	0
CCCNC(=O)C[C@@H]1CC[C@H]2[C@@H](COc3ccc(NC(=O)c4cccc(F)c4)cc3C(=O)N2C)O1	0	0	0	0	-
COC(=O)[C@]1(Cc2ccccc2)N[C@H](c2ccc(-c3ccccc3)cc2)[C@@H]2C(=O)N(C)C(=O)[C@@H]21	0	0	0	0	-
Nc1nc(-c2ccccc2)c(N=Nc2cccnc2)s1	0	0	0	0	0
C[C@H](CO)N1C[C@H](C)[C@@H](CN(C)S(=O)(=O)c2ccc(F)cc2)Oc2cc(-c3cccc(F)c3)ccc2S1(=O)=O	0	0	0	0	-
CO[C@H]1CN(C)C(=O)c2ccc(NS(=O)(=O)c3ccccc3Cl)cc2OC[C@@H](C)NC[C@H]1C	-	-	0	0	-
O=C(COc1ccccc1Cl)NC(=S)N1CCc2ccccc21	0	0	-51.9	0	0
CN(C)c1cccc(C(=O)OCC(=O)N2CCc3ccccc3C2)c1	0	0	-30	0	0
CCN(CCNC(=O)c1ccc(C#N)cc1)c1cccc(C)c1	-	-	-	-	0
C=C(C)C(=O)Nc1cccc(C2=NOC3(C2)C[C@H](C(N)=O)N(C(=O)c2ccccc2)C3)c1 (some centres undefined)	0	0	0	0	-
C/C(N)=C(/C#N)C(=O)COC(=O)c1cc2c(s1)CCC(C)C2 (centres undefined)	0	0	-29	0	0
Cc1ccccc1CNS(=O)(=O)c1ccccc1[N+](=O)[O-]	0	0	-28	0	0
COc1ccc(NC(=O)N(C)C[C@H]2OCCCC[C@@H](C)Oc3ccc(NS(=O)(=O)c4ccccc4)cc3C(=O)N([C@@H](C)CO)C[C@H]2C)cc1	0	0	0	0	-
COc1cccc(C=C2Cc3ccccc3C2=O)c1	0	0	-17	0	0
COc1cc(S(=O)(=O)N(Cc2cccnc2)Cc2ccco2)ccc1-n1cnnn1	0	0	0	0	0
C[C@@H]1CN([C@@H](C)CO)S(=O)(=O)c2ccc(C3=CCCC3)cc2O[C@@H]1CN(C)Cc1cccc(C(=O)O)c1	0	0	0	0	-
O=C(c1ccc([N+](=O)[O-])cc1)N1CCc2ccccc21	0	0	0	47	0
CN1c2ccc(-c3cccc(C#N)c3)cc2[C@H]2[C@H](CCN2C(=O)C2CCC2)[C@H]1CO	-	-	0	-	-
C[C@@H]1CN([C@@H](C)CO)C(=O)Cc2cc(NC(=O)CCCN(C)C)ccc2O[C@@H]1CN(C)S(=O)(=O)c1ccc(Cl)cc1	0	0	0	0	-
Cc1cc(Sc2nnc(/N=C/N(C)C)s2)c2ccccc2n1	0	0	-19.8	-	-
COc1ccc(-c2[nH]ncc2CN2CCCC(C(=O)c3cccc(OC)c3)C2)cc1 (centres undefined)	0	0	0	0	0
COc1ccc2cc3c(N)nn(C(=O)Cc4c[nH]c5ccccc45)c3nc2c1	0	0	-33.4	0	0
CC1CC(C)CN(S(=O)(=O)c2ccc(F)c(C(=O)NC3CCCCC3C)c2)C1 (centres undefined)	0	62	0	0	0
O=C(Cn1c(=O)n(Cc2ccco2)c(=O)c2c3c(sc21)CCCCC3)c1ccccc1	0	0	-19	0	0
SMILES	RAD52 anneal inh	Casp6 inh	Ecoli rRNA inh	MLL AF4-AF9 inh	NSD2 inh
COc1ccc(C(=O)/C=C/c2ccc(O)cc2)cc1	0	0	-	0	-
Cc1c2cc(O)c(=O)cc-2oc2cc(O)c(O)cc12	0	92	0	0	-
Nc1nn2c(-c3ccccc3)cc(=O)[nH]c2c1N=Nc1ccc(Br)cc1	0	0	-29	0	0
O=C(Oc1ccccc1)c1cc(O)c(O)c(O)c1	-	-	-	-	116
CCN(CC)Cc1cc(Nc2c3ccccc3nc3c4ccccc4n(C)c23)cc(CN(CC)CC)c1O	106	0	0	55	-
COc1ccc(NC(=O)/C(C#N)=C/c2ccc(-c3ccccc3C(=O)O)o2)cc1	0	0	0	0	0
CC(C)[C@@H]1C(=O)N[C@H](c2cccc(Cl)c2)CC=CC[C@@H](C)Oc2ccccc2C(=O)N1C (mixture of isomers)	-	-	0	-	-
Cc1ccc(NC(=O)c2ccc(CSc3ccccn3)cc2)c(O)c1	0	0	-35.8	0	0
O=C(/C=C/Nc1ccccc1C(F)(F)F)c1ccco1	0	0	-22	0	0
COc1ccc(CSC2=C(C#N)C(=O)NC3(CCCCC3)S2)cc1	0	0	-28.1	0	0
C[C@H](CO)N1C[C@H](C)[C@H](CN(C)Cc2ccc(Oc3ccccc3)cc2)Oc2ccc(NC(=O)CCCN(C)C)cc2C1=O	0	0	0	0	-
N#CC1=C(SCC(=O)Nc2nccs2)NC(=O)CC1c1ccccc1 (centres undefined)	0	0	-28	0	0
CO[C@H]1CN(C)C(=O)c2cc(NS(=O)(=O)c3ccc(Cl)cc3)ccc2OC[C@H](C)N(C(=O)NC(C)C)C[C@@H]1C	-	-	0	-	-
C[C@@H]1CN([C@@H](C)CO)C(=O)c2cc(NC(=O)CCCCCC(=O)Nc3ccccc3N)ccc2O[C@H]1CN(C)S(=O)(=O)c1ccc(Cl)cc1	0	0	0	0	-
CCCCC[C@@H](/C=C/C1C(=O)C=C[C@H]1C/C=C\CCCC(=O)O)OC(C)=O (some centres undefined)	0	48	0	0	-
O=C(Nc1cc(F)ccc1F)N1C[C@@H]2[C@H](c3ccccc31)[C@H](CO)N2Cc1ccncc1	0	0	-43	0	-
C[C@H]1CN([C@@H](C)CO)C(=O)c2cc(NC(=O)Cc3ccccc3)ccc2O[C@@H]1CN(C)C(=O)Nc1ccccc1	0	0	0	0	-
C[C@H](CO)N1C[C@H](C)[C@@H](CN(C)Cc2ccncc2)Oc2cc(-c3cccnc3)ccc2S1(=O)=O	0	0	0	0	-
O=C(NCCc1ccccc1)c1[nH]c(C(F)(F)F)nc1-c1ccccc1	0	0	0	0	-
O=C(ONC(=O)C1CCCCC1C(=O)NOC(=O)c1ccccc1)c1ccccc1 (centres undefined)	0	40	0	0	0
COc1ccc(COC[C@@]23Oc4ccccc4[C@@H](NC(=O)N2C)[C@H]3COC(=O)c2ccc([N+](=O)[O-])cc2)cc1	0	0	-	0	-
CC(=O)N1[C@H](CO)[C@H]2c3ccccc3N(S(=O)(=O)c3ccc(F)cc3)C[C@H]21	-	-	0	-	-
C/C(=N\Nc1ccc(C(=O)O)cc1)c1ccc(Br)cc1	0	43	0	0	0
CN(C)C(=O)C[C@@H]1CC[C@H](NC(=O)Nc2cccc(F)c2)[C@@H](CO)O1	0	0	0	0	-
C/C(=N\Nc1nc2ccccc2[nH]1)c1ccc2c(c1)OCCO2	0	-	-48	?	0
CCN(CC)S(=O)(=O)c1cccc(NC(=O)COc2ccc(C#N)cc2OC)c1	-	-	-	-	0
Cc1cc(N)n(-c2ccc(Oc3ccccc3)c(S(=O)(=O)O)c2)n1	0	38.0	0	0	0
COc1cc(/C=C/C(=O)OCC(=O)NC(C)c2ccccc2)cc(OC)c1OC (centres undefined)	0	0	-13	0	0
COc1ccc(-c2ccc3c(c2)[C@@H]2[C@@H](CCN2Cc2ccccc2F)[C@H](CO)N3)cc1	0	0	0	26	-
Cc1ccc(OCCOc2cccc3ccc(C)nc23)c([N+](=O)[O-])c1	0	0	-21	0	0
